Assay results taken from PubChem BioAssay (NCI).
Compounds without any hit were thinned out: in the full panel of roughly 83,000, 20% have a hit.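 Each cell line was grown in a 96-well plate and treated with one concentration of compound for 48 hours. Values below 10 were considered active.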 A number with no mark means an inactive call. Calls of active or inactive are those of the source.

Each molecule was assayed on SN12C renal (assay: NCI-60 one-dose screen, 48 h (100 = growth as untreated, 0 = no growth, -100 = all killed)). Details: 10 µM unless noted.
Method: Growth inhibition of the SN12C human tumor cell line is measured as a screen for anti-cancer activity. Cells are grown in 96 well plates and exposed to the test compound for 48 hours. Compounds are tested at a single concentration, which is 10^-5 M for most compounds. The reported endpoint is percent growth (GI% or GIPRCNT), where numbers from 0 - 100% represent growth inhibition, and numbers from -100% - 0 represent cell death. For example, a value of 40 represents 60% growth inhibition. A value of 0 means no net growth occurred over the course of the experiment. A value of -40 indicates 40% of cells at the beginning of the experiment died by the end of the experiment. A value of -100 means all cells are dead at the end of the experiment.
NCI-60 Human Tumor Cell Lines Screen was performed using the standard one-dose NCI protocol, which is described in more detail at https://dtp.cancer.gov/discovery_development/nci-60/default.htm.
Compounds with GIPRCNT values below 10 were considered active. Activity score was based on GIPRCNT using the following formula: […]
Score is 0 for GIPRCNT values of 100 or above, 50 for GIPRCNT values of 0, and 100 for GIPRCNT values of -100.

First: CC(C)n1c2ccc(Br)cc2c2c3c(c4c5ccccc5ccc4c21)C(=O)NC3=O
Second: O=c1cc(C(F)(F)F)c2cc(-c3cc4ccccc4c(=O)o3)c(O)cc2o1
The growth of the first is higher: 85.9% for the first, 64.4% for the second.

Compared with `COc1ccc(-c2cc(-c3cn(-c4cccc(Cl)c4)nc3-c3ccc(OC)cc3)on2)cc1`, `CNC(=O)Nc1ccc(-c2ccc3ncnc(Nc4cccc(Cl)c4)c3c2)cc1` is lower in growth: 89% for the first, 62.3% for the second.

Going from `Clc1cccc(C2Cc3cnccc3-c3[nH]c4ccncc4c32)c1` (stereo not given) to `O=c1cc(CNc2cc(F)cc(F)c2)c2ccc(I)cc2[nH]1`, the growth falls from 56.4% to 51.7%.

First: COC(=O)c1ccc2cc(OC)c(OC)cc2c1
Second: CCn1cc(Cc2cc(C(=O)Nc3cc4cc(OC)c(OC)cc4c(C)n3)ccc2Cl)cn1
The growth of the first is higher: 104% for the first, 50.2% for the second.

Going from `CCOC(=O)CC[C@H](NC(=O)c1ccc(N(C)Cc2cnc3nc(N)nc(N)c3n2)c2ccccc12)C(=O)OCC` to `CCOC(=O)c1cnn(CC(C)O)c1NC(=O)NCc1ccccc1C(F)(F)F` (stereo not given), the growth rises from 35.6% to 99%.

Compared with `c1cc(OCCCCCOc2cccc(-c3nc4ccccc4[nH]3)c2)cc(-c2nc3ccccc3[nH]2)c1`, `COc1ccc(/C=N/Nc2c3ccccc3nc3ccccc23)cc1` is higher in growth: 26.4% for the first, 91% for the second.

First: Fc1ccc(/C=C/[C@@H]2C[C@@H](F)CCO2)cc1
Second: O=C(CN1C(=O)S/C(=C\C(Cl)=C\c2ccccc2)C1=O)NC1CCS(=O)(=O)C1 (stereo not given)
The growth of the first is higher: 100% for the first, 79.7% for the second.

Going from `CCOC(=O)c1cnn(CC(C)O)c1NC(=O)NCc1cccc(F)c1` (stereo not given) to `CCOC(=O)c1cn2ncnc(Oc3ccc(NC(=O)NC4CC4)c(Cl)c3)c2c1C`, the growth falls from 103% to 79.9%.

Compared with `Cc1ccc(NC(=O)c2cc3ccccc3cc2O)c(C)c1`, `COc1ccc(C(=O)C/C(=C\c2ccc(O)c(OC)c2)C(=O)NN)cc1` is lower in growth: 89.7% for the first, 89% for the second.

Compared with `FC(F)(F)c1[nH]ncc1-c1nc2ccc3[nH]ncc3c2c2c1CCCC2`, `CCN(CC)c1ccc(-c2cc(-c3cc(OC)c(OC)c(OC)c3)nc(N3CCC(O)CC3)c2C#N)cc1` is higher in growth: 12.5% for the first, 13.5% for the second.

Going from `O=C(Nc1cc(Cl)cc(Cl)c1)Oc1c(Cl)c(Cl)c(Cl)c(Cl)c1Cl` to `Cc1c(C(C)(C)O)cn2ncnc(Oc3ccc(NC(=O)Nc4ccc(Cl)c(C(F)(F)F)c4)c(F)c3)c12`, the growth falls from 71.2% to 57.6%.

First: CC(O)Cc1c[nH]c(=O)[nH]c1=O (stereo not given)
Second: O=C1/C(=C/c2c[nH]c(=O)[nH]c2=O)SC(=S)N1Cc1ccccc1
The growth of the first is higher: 110% for the first, 95.5% for the second.

Compared with `COc1ccc(C/C(C)=C(\c2ccc(Cl)cc2)c2ccc(OCCN3CCCC3)cc2)cc1`, `COc1ccc(-c2cn(Cc3cc4ccccc4s3)nn2)cc1OCCN1CCCCC1` is lower in growth: 82.7% for the first, 81.6% for the second.

Going from `CCCCCCCCCCCCCCCCCCOc1ccccc1CC(=O)NCC[N+](C)(C)C` to `CCCCCCCCCCOC(=O)c1nn(C(C)=O)c2cc(C)c(C)cc12`, the growth rises from 23.5% to 102%.

Compared with `O=C1Nc2ccccc2/C1=N/N1C(=O)CN(CCCl)C1=O`, `CCN1CCN(CCNc2nccc(-c3c(-c4ccc(F)c(O)c4)nc4occn34)n2)S1(=O)=O` is lower in growth: 94.2% for the first, 33.9% for the second.

First: COc1ccc(/C=C(/C(=O)N2CCNCC2)c2cc(OC)c(OC)c(OC)c2)cc1O
Second: O=C(NCCNC(c1ccccc1)C(NCCNC(=O)c1ccccc1)c1ccccc1)c1ccccc1 (stereo not given)
The growth of the first is lower: 54.6% for the first, 97.7% for the second.

For `O=C(Nc1cc(Cl)ccc1O)c1ccccc1Nc1ccnc(C(F)(F)F)c1`, the growth was 3.5% (active).
`Cc1c2cnccc2c(C)c2c1c1cc(CO)ccc1n2C` was tested, and the growth was -33.8% (active).
For `COc1ccc(/C=C2\CN(C(=O)C(Cl)Cl)C/C(=C\c3ccc(OC)c(OC)c3)C2=O)cc1OC`, the growth was -60.6% (active).
In the case of `COc1ccc(Cl)cc1Nc1nc(C(F)(F)F)ccc1C(=O)N/N=C/c1ccc([N+](=O)[O-])cc1`, the growth is reported as 5.05% (active).
In the case of `O=C1C=CC2(O)OC/C(=C\c3ccccc3)C(O)=C2C1=O` (stereo not given), the growth is reported as -30.7% (active).
With `CCn1cc(C(=O)N/N=C/c2cccc(F)c2)c(=O)c2cc(F)c(N3CCNC(C)C3)c(F)c21` (stereo not given) the growth was -4.46% (active).
In the case of `Cc1nn(C)c2ncnc(N/N=C/c3cccc(O)c3O)c12`, the growth is reported as 7.54% (active).

`O=C(Cn1nc(-c2cccc3ccccc23)ccc1=O)NCc1cccc(Cl)c1` was tested, and the growth was 46.4% [50 µM].
